Measured values taken from PubChem BioAssay (NCI).
Compounds without any hit were thinned out: in the full panel of roughly 79,000, 15% have a hit. The source made the active and inactive calls. Cut-off read from the data, not from the text of the source: active = growth inhibition above about 70%; inactive = the rest.

Assay: NCI Yeast Anticancer Drug Screen. Data for the mgt1 strain (AID 153)
Details: S. cerevisiae mgt1 mutant growth inhibition, stronger effect = higher value
Protocol: Growth inhibition of yeast strains with defined genetic alterations is measured as a screen for potential anti-cancer activity. Selected strains with alterations in DNA damage repair or cell cycle control were exposed to compounds and growth inhibition was measured relative to vehicle treated controls. The strain used in this assay is mgt1

Measured: growth inhibition

N#CC(C#N)=Cc1ccc(C#N)cc1
inactive: at 1.2 µM -2% | at 3.7 µM -2% | at 11.0 µM 0% | at 33.0 µM -3% | at 100.0 µM 1%

COC1CC(CC2CCC(C)C(C(C)C(=O)O)O2)OC2(OC(C)(C3CCC(C)(C4OC(C5OC(O)(CO)C(C)CC5C)CC4C)O3)CC2C)C1C (stereo not given)
active: at 33.0 µM 91% | at 100.0 µM 98%
inactive: at 1.2 µM 14% | at 3.7 µM -5% | at 11.0 µM 27%

O=c1oc2ccccc2c(O)c1C(c1ccc2ccccc2c1)c1c(O)c2ccccc2oc1=O
active: at 33.0 µM 83% | at 100.0 µM 98%
inactive: at 1.2 µM 17% | at 3.7 µM 17% | at 11.0 µM 33%

COC(=O)c1c(C)ccc2c(O)c3c(cc12)C(=O)c1c2c(cc(O)c1C3=O)C1(C)OC(C)(O2)C(O)C(N(C)C)C1O (stereo not given)
active: at 33.0 µM 95% | at 100.0 µM 94%
inactive: at 1.2 µM 0% | at 3.7 µM 10% | at 11.0 µM 23%

c1c(N2CCOCC2)ssc1=[N+]1CCOCC1
inactive: at 1.2 µM 0% | at 3.7 µM 2% | at 11.0 µM -1% | at 33.0 µM 0% | at 100.0 µM 1%

C[CH2][Sn]1([CH2]C)[O]C2C(O)OC(CO)C(O)C2[O]1 (stereo not given)
inactive: at 1.2 µM -19% | at 3.7 µM -21% | at 11.0 µM -3% | at 33.0 µM 2% | at 100.0 µM 69%

O=C1c2ccc3ccccc3c2CCC1N1CCCCC1 (stereo not given)
active: at 33.0 µM 76% | at 100.0 µM 98%
inactive: at 1.2 µM 3% | at 3.7 µM 10% | at 11.0 µM 21%

CC1=C(CO)C2=C(C)C3(CC3)[C@@](C)(O)C(=O)C2=C1
inactive: at 1.2 µM -2% | at 3.7 µM -1% | at 11.0 µM -1% | at 33.0 µM -1% | at 100.0 µM 0%
